Data: PubChem BioAssay AID588790 (National Center for Advancing Translational Sciences (NCATS), 2011)
Hit rate of the full screen: of about 1,200 compounds, about 85 (7%) were called active. The call rests on the fitted dose curve. The entries come from a sample that favours actives as a whole. Where a call stands in place of a potency, no number is given.

Target: Beta-2 adrenergic receptor (Homo sapiens) (UniProt P07550)
Experiment: qHTS assay of beta-arrestin-biased ligands of beta2-adrenergic receptor: Hit Validation with GloSensor
Conditions: W9-Glo22F cells, GloSensor cAMP luminescence, beta2AR agonism; series mostly up to 46.1 µM
Excerpt: The concept of biased agonism is an emerging concept of molecular pharmacology which proposes that seven transmembrane receptors (7TMRs) or G protein-coupled receptors (GPCRs), exist in multiple signaling conformations and complexes and that ligands (either agonists or antagonists) can induce signaling biased responses for distinct signal transduction cascades.
Furthermore, accumulating evidence over the last decade has drawn attention to a novel function of beta-arrestins as signal transducers that scaffold various signaling molecules upon activation of 7TMRs. […] This beta-arrestin-biased signaling presumably leads to distinct physiological outcomes from those by G protein activation.
Additionally, the active receptor conformations which […] on this beta-arrestin signaling are likely different from those activating G protein signaling
The goal of this screening project is to discover and optimize novel beta-arrestin-biased ligands for beta2-AR signaling. A luminescent cell-based assay for beta2-AR-mediated agonism, known as the Tango assay, has been validated in which ligand binding of a recombinant beta2-AR and subsequent recruitment of a recombinant beta-arrestin lead to the release of the transcriptional activator tTA, which upregulates transcription of a tTA-responsive luciferase gene. […] After compounds were identified in this primary screen, they were tested in a counter screen that used luminescence as measure through the GloSensor reagent.
NIH Molecular Libraries Probe Production Network [MLPCN]
NIH Chemical Genomics Center [NCGC]
PI: Bryan Roth (UNC) and Bob Lefkowitz (Duke)
2 uL of W9-Glo22F cells are dispensed into a white 1536-well plate. They are incubated overnight at 37 deg C at 5% CO2. 23 nL of compounds and controls are pinned into the wells. Then 2 uL of GloSensor is added and the plate is incubated for 10 min at room temperature.The plates are then read on the ViewLux for luminescence.
Potency means the concentration at half of the fitted maximal effect.

Chain of Beta-2 adrenergic receptor (Homo sapiens) (P07550 whole entry, looked up): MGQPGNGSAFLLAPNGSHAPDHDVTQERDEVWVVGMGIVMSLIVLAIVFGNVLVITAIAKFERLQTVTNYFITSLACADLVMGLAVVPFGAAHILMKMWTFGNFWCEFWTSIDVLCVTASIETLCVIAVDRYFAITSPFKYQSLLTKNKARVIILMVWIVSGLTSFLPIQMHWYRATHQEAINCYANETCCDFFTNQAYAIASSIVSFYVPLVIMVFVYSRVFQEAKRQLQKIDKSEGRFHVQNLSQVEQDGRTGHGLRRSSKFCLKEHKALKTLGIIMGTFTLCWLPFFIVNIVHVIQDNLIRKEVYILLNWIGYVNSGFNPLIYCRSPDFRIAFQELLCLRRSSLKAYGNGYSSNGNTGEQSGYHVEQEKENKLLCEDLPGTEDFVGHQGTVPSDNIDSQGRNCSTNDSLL

Structure (SMILES) | Potency
O=c1c2ccccc2nc(/C=C/c2ccc(O)c(O)c2)n1-c1ccccc1 | 32.6 µM (active)
O=C1NC(=O)N(Cc2ccccc2)C(=O)/C1=C/C=C/c1ccco1 | inactive
COC(=O)C1=C(c2ccc(OCc3ccccc3)cc2)C[C@@H]2CC[C@H]1N2C(=O)NCc1ccc(OC)c(OC)c1 | 4.11 µM (active)
COC(=O)C1=C(c2ccc(F)cc2F)C[C@@H]2CC[C@H]1N2C(=O)NCCNC(C)=O | inactive
Clc1ccc2c(c1)C(c1ccccc1Cl)=NCc1nnc(N3CCN(CCOc4ccccc4)CC3)n1-2 | inactive
COC(=O)C1=C(c2ccc(-c3ccccc3)c(F)c2)C[C@@H]2CC[C@H]1N2C(=O)NCCOc1ccc(OC)cc1 | inactive
COC(=O)C1=C(c2ccc(OCc3ccccc3)cc2)C[C@@H]2CC[C@H]1N2C(=O)NCc1cccc(C(F)(F)F)c1 | inactive
CNCC(O)c1ccc(OC(=O)C(C)(C)C)c(OC(=O)C(C)(C)C)c1 (stereo not given) | 0.259 µM (active)
COC(=O)C1=C(c2ccc(OC)c(OC)c2)C[C@@H]2CC[C@H]1N2C(=O)NCc1cccc2ccccc12 | inactive
COc1cccc(OCc2cc(C(=O)N3C[C@H]4C[C@@H](C3)c3cccc(=O)n3C4)no2)c1 | inactive
COC(=O)C1=C(c2ccc(OCc3ccccc3)cc2)C[C@@H]2CC[C@H]1N2C(=O)NCc1cccc(OC)c1 | inactive
OC12ONC(c3ccccn3)C1N1CCC2CC1 (stereo not given) | inactive
COC(=O)C1=C(c2ccc(-c3ccccc3)c(F)c2)C[C@@H]2CC[C@H]1N2C(=O)NCc1ccco1 | inactive
COc1cccc(C(=O)C2CCCN(Cc3cccc(C)n3)C2)c1 (stereo not given) | inactive
c1cncc(C2Nc3cccc4cccc(c34)N2)c1 | inactive
